Drawing on the supplement of paper PMC6555819, this text covers PBM binding z-score for 40 sequences.

The assay has as its system VDR:RXRa (NR concentration 270 nM, RXRa partner concentration 90 nM). Briefly: PBM binding z-score (relative to random genomic background probes); higher = stronger binding; sequences stand for … in GC…GCGATTGACAGCGTAGAATGAAGG
How it is done:
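Protein-binding microarray (Agilent 4x180K custom design, double-stranded 60-nt probes: 5' GC cap, 34-nt variable region, 24-nt constant primer region; full probe sequence given). Purified or IVT nuclear receptor:RXRα heterodimers (3:1 NR:RXRα, mostly 270:90 nM) or homodimers were incubated for 1 h in PBS with 2% milk and no ligand, then detected with Alexa488 antibodies. Fluorescence from o1-orientation probes (~5 replicates averaged) was converted to z-scores against 500 random hg19 background probes. Variable regions are seed direct-repeat (DR0–DR5) sites, all their single-nucleotide variants and half-site ablations.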
On to CCTTACGGGTCAAGGTTATAGCCCGGGTGGTACG, for which the PBM binding z-score worked out at 3.31.
On to TTACCAAGGTGAAAGGTCGTTGCTGCACGCCTTG, for which the PBM binding z-score is 3.19.
Sequence AGTCAAAGTTCAGGACGAGGTAACGTTAAGCACG gave a PBM binding z-score of 2.97.
The result for TCTAGTTGGTCACGGAGGTCACAAACGACGGGTA reads 5.62; that for ACTTACGGCTCAACGAGGTTATAGCACGCGTATA, 1.53.
The result for TACCCTAGGTCATTGGGCCAGTATAGTACGCATC reads 2.73; that for TACCCTAGGTCATGGGCCAGTATACCACGCGAAC, 2.67.
The result for TCTAGTTGGTCAAAGGTCACGCACTCGAAATGCG reads 6.05.
Regarding AGAATGAGGTCATTAAGATCAGGGAATTGCGGTC, the PBM binding z-score came out at 5.8.
The result for CAAACTAGGTCACTAAAGGTCAAAGTCGAATGAC reads 6.48.
The sequence CCTACGGGGCCACGAAAGGTCATTGATTCAGTGA had a PBM binding z-score of 5.53.
As for CGTCAAAGTCCAAGGTAACGTAACAGAAAGCAGC, the PBM binding z-score is -0.137.
To CCTGCGAGGTCATGGTCAGCTAATCTACAGTATG belongs 5.17.
The result for TAGCCTAGGTCATGCGGGCCAATATAGTGTCGGC reads 3.64.
To TAGCCTAGGTCGTTCAGGGGCCAGTATAGAAAGC belongs 0.798; to CGTCCAAGGTCAATGCTAGATCAGTGAAAGCATT, 3.51.
CGTCCAAGGTCTAGGTCAGTGAAAGAGACTCGAA displayed a PBM binding z-score of 0.105.
Sequence AATACAAGGTCATCGTAGGCCAGAGTACGCACAG returned a PBM binding z-score of 5.17.
The result for GATACGGGGTCAAGGCCAGAGTACGCGTATTGAT reads 6.27.
To ATATGTAGGTTAGCTGAGGTCATTCAGACTAGGC belongs 6.12; to CCTACTGGGCCAAAGGTGATTGATTCCAATGCTC, 0.0696.
The result for CAGCATAGGTCAGGGCCAGTATAGGAGGAACGTT reads 1.4; that for CCTAGTGGGCCAAGGTCATTGATCAGTCAAAGCA, 3.33.
As for CCTAGTTGGTCAAGGTCACATACGCTATAGGTAC, the PBM binding z-score was found to be 4.04.
As to TCTTGTAGGTCAATAGAGGTTAAGAAAGTGCGCT, the PBM binding z-score came out at 4.85.
The result for TCTAGTTGGTCACGGAGGACACACACGACGGGTA reads 2.67; that for TATCAAAGTTCAAAGGTAACGTAAGTATCCACAC, 5.28; that for TTACCAAGGTCAAGGTCGTTGATCCCTCTGTAGA, 5.5.
The result for CGTCAAAGTTCAACTGAGGTAACGTAAAGCACGC reads 5.16; that for TCTAGTCGGTCAAAGGTCACACACTCGAAATGCG, 5.65; that for GCTTAAGGGTCAAAGGTTATAGCATGAATAGAAT, 6.45.
TCTATTAGTTGATTAGGGCAACCGAAACAGCGGA came in with a PBM binding z-score of 0.711.
The result for CCGACGGGGGCAAAGGTTACCATACTCAGTACGA reads 5.11.
As to GATATAGGGTCAGCTAGAGGCCAGAGTATGGAAA, the PBM binding z-score stood at 3.42.
Regarding TAGCCTAGGTCATGCGGGACAGTATAGTGTCGGC, the PBM binding z-score amounted to 3.48.
The result for ATCGAAAGGTCGACGCGGTGAGTATACACCGTTT reads 3.04; that for CGTCCGAGGTCAAGGTCAGTGAAAGAGACTCGAA, 5.48.
As for CGAACTACGTCATCCAGGACAGTGAATACATTGA, the PBM binding z-score turned out to be 0.17.
The result for CCTACTGGGCCACGAAAGGCCATTGATTCAGTGA reads -0.147.
The sequence TAGCCTAGGTCACATCGGGCCAGTATACGCTATA came in with a PBM binding z-score of 2.43.
